# Most compounds without a hit are left out; they make up all but 10% or so of the library.
# IMPase inh: membrane-permeable compound that blocks inositol monophosphatase. inhibition (IP1 accumulation), % at 46.1 µM. P97697. CHO-M1 cells, IP1 accumulation, HTRF TR-FRET ratio. 120,000 tested, under 10 active; active = well fitted curve in the direction sought with a large enough effect in the signal ratio, not every such curve was filed as active; inconclusive = small, poorly fitted or top-dose-only effect, or a change in a side signal; inactive = no such curve, though single readings can be large or run the other way; the % refers to the signal ratio;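 also: cells stimulated with carbachol in lithium chloride buffer; plate controls were DMSO basal wells for no effect and reference inhibitor wells for full effect; higher means more IMPase inhibition seen as more IP1 and lower FRET ratio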
#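 CHO-M1 cells (CHO stably expressing M1 receptor), compound up to 46 uM final, stimulated with carbachol (50 uM as added) in buffer with 50mM LiCl, pH 7.4, 30 min at 37C. Cytosolic IP1 read by TR-FRET; AC50 from Hill fits.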
# HPGD block: blocks human HPGD enzyme activity; purified HPGD, NADH fluorescence kinetic, PGE2 substrate; Potency, µM, without a hit: at the highest dose activity change, negative = inhibition, usual class: inhibitors; 4.3% of 150,000 active; also: potency is read from the fitted curve at half-maximal effect
#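 20 nM HPGD preincubated 15 min at room temperature with compound in 50 mM Tris-HCl pH 8, 0.01% Tween 20. Started with 1 mM NAD+ and 30 uM prostaglandin E2; NADH fluorescence (360/450 nm) read 5 times over 30-s intervals, last minus first.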
# ALDH1A1 block: ALDH1A1 (human) enzyme inhibition; Potency, µM (series often up to 75.3 µM), for the others: at the highest dose activity, negative = inhibition, actives largely listed as inhibitors; Purified ALDH1A1, NADH fluorescence, propionaldehyde substrate; AID 1030; 7.3% of 220,000 active; P00352;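 also: potency is read from the fitted curve at half-maximal effect; plate controls were no enzyme wells and a reference inhibitor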
# Target sequence (P00352 whole entry, looked up): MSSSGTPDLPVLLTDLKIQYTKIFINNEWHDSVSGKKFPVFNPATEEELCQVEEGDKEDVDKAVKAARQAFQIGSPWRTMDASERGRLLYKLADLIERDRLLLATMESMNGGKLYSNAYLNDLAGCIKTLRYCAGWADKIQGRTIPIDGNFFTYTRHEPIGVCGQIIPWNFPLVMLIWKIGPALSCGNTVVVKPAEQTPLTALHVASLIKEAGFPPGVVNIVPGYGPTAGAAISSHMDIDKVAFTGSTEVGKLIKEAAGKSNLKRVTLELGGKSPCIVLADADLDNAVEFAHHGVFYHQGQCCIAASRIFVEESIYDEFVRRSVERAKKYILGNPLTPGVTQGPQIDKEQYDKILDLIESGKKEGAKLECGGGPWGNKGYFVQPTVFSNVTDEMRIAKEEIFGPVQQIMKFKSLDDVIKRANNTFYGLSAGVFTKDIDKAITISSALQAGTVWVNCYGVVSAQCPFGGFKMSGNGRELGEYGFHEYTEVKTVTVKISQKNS
# Luc counter: counter-screen: inhibitors of Kinase-Glo firefly luciferase; Q27757; Kinase-Glo luciferase, ATP luminescence, 8 min; Potency, µM (highest dose often 38.3 µM), without a hit: at the highest dose activity change, negative = inhibition, usual class: inhibitors; 0.28% of 200,000 active; active = well fitted inhibition curve with a large enough effect; inconclusive = small, poorly fitted or top-dose-only effect; also: potency is read from the fitted curve at half-maximal effect; nearly all actives have a fitted effect of over 60% in size
#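 Substrate mix (final 50 mM imidazole pH 7.2, 50 mM KCl, 7 mM MgCl2, 10 uM ATP, 0.01% Tween 20, 0.05% BSA) plus pin-tool compound, then Kinase-Glo detection mix; 8 min ambient, luminescence read.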
# Lamin A splicing: changes lamin A minigene splicing in HeLa cells; HeLa LMNA splicing GFP/RFP minigene ratio, 48 h; Potency, µM (doses to about 46.1 µM), for the others: at the top dose ratio change, negative = inhibition, actives largely listed as inhibitors; 0.01% of 200,000 active; active = well fitted inhibition curve with a large enough effect in the signal ratio, with a control signal flat, not every such curve was filed as active; inconclusive = small, poorly fitted or top-dose-only effect, or effect the other way, or a change in a side signal; the % refers to the signal ratio; also: potency is read from the fitted curve at half-maximal effect
#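 Read-out is the ratio of GFP to DsRed2 object intensity, acquired by 488 nm laser-scanning cytometry on HeLa lamin A-EGFP minigene reporter cells. Compound incubation 48 hrs at 37 °C in Opti-MEM with 2% FBS; DMSO 0.5% final.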
# PNC inhibitor: blocks assembly of the perinucleolar compartment; AID 2417; PC3M PTB-GFP, PNC prevalence imaging, 16 h; stronger effect = lower value; 3.1% of 140,000 active; activity change (PNC), negative = inhibition, % at 10 µM;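 active = readout at or below -70, meaning at least 70% loss of cells showing the perinucleolar compartment, a nuclear body marking cancer cells; inconclusive = readout between -30 and a set limit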;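 also: plate controls were DMSO wells for no effect and camptothecin positive control wells for full effect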
#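 PC3M cells stably expressing PTB-GFP, 750–1000 cells/well, treated 16 h at 37 °C with compound (23 nl of library stock), in duplicate. After paraformaldehyde fixation and Hoechst stain, imaged at 20x; PNC prevalence scored by image analysis.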
# An asterisk follows results filed as active; ? = inconclusive; · = not tested or not shown; [ ] = remark or other dose. Unless noted, calls follow the shape of the dose curve; as a rule, active = well fitted inhibition curve with a large enough effect (not every such curve was filed as active); inconclusive = small, poorly fitted or top-dose-only effect, or another doubt; inactive = no such curve, though single readings can be large or run the other way. Unless noted, % is scaled to controls: 0 for no effect and ±100 for the full control effect.
SMILES,IMPase inh,HPGD block,ALDH1A1 block,Luc counter,Lamin A splicing,PNC inhibitor
Cc1cc(NCc2ccco2)n2ncnc2n1,4.8,2.4%,3.5%,0.7%,-4.5%,-119.3*
CC(C)c1ccc(NC(=O)Cn2c(=O)n(CC3CCC(C(=O)NCCc4ccccc4)CC3)c(=O)c3ccccc32)cc1 (centres undefined),1.1,·,·,·,·,·
CCOCCCNC(=O)COC(=O)/C=C/c1ccc(S(=O)(=O)N2CCc3ccccc32)cc1,·,·,7.94µM*,8.0%,-9.2%[46 µM],·
Cc1ccc(C(=O)NCC(=O)OCC(=O)c2ccc3c(c2)OCCO3)cc1C,1.1,-15.7%,?,-4.3%,10.0%,25.6
Cc1ccc(S(=O)(=O)Nc2cc(-c3nn(C)c(=O)c4ccccc34)ccc2N2CCOCC2)cc1,-0.8,?,22.4µM*,-0.1%,?,?
COC(=O)[C@@H](NC(=O)N1CCc2nc(-c3ccccc3)c3c(c2C1)CO[C@@H](C)C3)C(C)C,·,-13.1%,-0.1%[13.5 µM],-13.4%[7.66 µM],6.4%[9.22 µM],·
O=C(c1ccc(N2CCCC2=O)cc1)N1CCOCC1,-2.5,22.4µM*,18.8%,7.7%,-11.9%,-85.5*
COc1cc(OC)cc(C(=O)NCc2ccc3[nH]c(C)cc3c2)c1,·,·,?,0.2%,·,·
C/C=C1/C(=O)C[C@H]2[C@@H]3CCC4=CC(=O)CC[C@]4(C)[C@H]3CC[C@]12C,·,0.5%,?,·,·,·
Cc1c(NC(=O)/C(C#N)=C/c2ccccc2)c(=O)n(-c2ccccc2)n1C,·,·,-11.7%,6.1%,·,·
Cc1cc(C)c(NC(=O)CSc2nc3ccc(NC(=O)CSc4nnnn4-c4ccccc4)cc3s2)c(C)c1,·,-17.5%,?,1.6%,2.1%,10.0
CCc1cnc2c(c1SCC(=O)c1ccc(Cl)cc1)c(=O)n(C)c(=O)n2C,·,·,·,·,1.7%[46 µM],·
COc1ccccc1CNC(=O)CN1C(=O)CCc2cc(S(=O)(=O)N3CCOCC3)ccc21,·,·,·,·,1.7%[46 µM],·
CN(C)c1ccc(/C=C2\C(=O)Nc3ccccc32)cc1,·,?,7.08µM*,-14.4%,28.2µM*,·
CCN1C(=O)/C(=C/c2cc(C)n(C)c2C)SC1=Nc1ccc(OC)cc1,8.5,-14.2%,1.26µM*,14.0%,2.5%,?
CCOC(=O)COc1ccc(Br)cc1/C=C/c1[nH]c(=O)[nH]c(=O)c1[N+](=O)[O-],·,·,?,9.4%,247.5%[46 µM],·
COc1cccc(-n2c(C)cc(/C=C3/C(=N)N4C(=NC3=O)SN=C4S(C)(=O)=O)c2C)c1,·,·,31.6µM*,1.5%,·,·
COc1ccc(C2NC(=S)NC(C)=C2C(=O)Nc2ccccn2)cc1 (centres undefined),·,·,14.1µM*,-0.9%,16.3%[46 µM],·
CCNC(=S)Nc1ccc(N(c2ccccc2)C(C)C)cc1,9.6,-28.8%,?,19.8%,?,?
O=C(CCc1ccccc1)NN1C(=O)C2C3C=CC(O3)C2C1=O (centres undefined),·,·,13.9%,2.0%,·,·
COc1ccc(C(=O)O/N=C(/C)c2cccs2)cc1,-4.5,-9.2%,-1.7%,12.6µM*,5.7%,-19.1
CC1(C)CC(=O)C(CC2=C(O)CC(C)(C)CC2=O)C(=O)C1,-2.0,-8.1%,11.2µM*,0.2%,7.1%,-6.3
COCCOC(=O)c1c(C)n(C)c2ccc(OC(=O)C3CC3)cc12,9.2,-16.1%,10µM*,8.1%,3.5%,-25.7
CC(C)Cn1cc(NC(=O)N2CCN(c3ccccc3F)CC2)c2ccccc2c1=O,·,·,·,·,-10.8%[46 µM],·
CNCc1ccccc1Sc1cc(O)ccc1O,·,8.91µM*,0.794µM*,-1.0%,-14.0%,-20.8
SMILES,IMPase inh,HPGD block,ALDH1A1 block,Luc counter,Lamin A splicing,PNC inhibitor
Cc1noc(C)c1C(=O)N1CCC[C@@]2(CCN(c3ccccn3)C2)C1,·,-15.8%,-12.0%,-3.0%,·,·
CCOC(=O)OCC1OC(CCc2ccccc2)CCC1Oc1ccc(OC)cc1 (centres undefined),·,·,3.1%[13.5 µM],·,·,·
O=C(COc1ccc(F)cc1)Nc1nnc(SCc2cc(=O)n3ccccc3n2)s1,·,·,·,·,-7.2%[46 µM],·
COCCNc1nc(-c2ccccc2Cl)nc2ccccc12,·,·,3.8%,·,-7.4%,·
O=C(O)C1CC(=O)N(c2ccc(OCc3ccc(Cl)cc3Cl)cc2)C1 (centres undefined),0.9,14.1µM*,1.4%,20.1%,0.8%,-18.3
CCOC(=O)c1c(C)oc2nc(C)nc(NCCCN3CCN(c4ccccc4OC)CC3)c12,·,·,·,·,-13.6%[46 µM],·
O=C1c2ccccc2C(Nc2ccc(Cl)cn2)N1Cc1ccccc1 (centres undefined),-0.7,-20.6%,12.6µM*,1.2%,5.9%,-11.7
